In PubChem BioAssay (Tox21) one finds Potency and outcome data, which are given here for 10 compounds.

Assay [1] in a line: qHTS assay to identify small molecule agonists of the RXR signaling pathway - cell viability counter screen (AID 1159529).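 Note: HEK 293T cells carrying an RXR-alpha UAS beta-lactamase reporter; series mostly up to about 77 µM; nearly all actives have a fitted effect of over 50% in size.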 The method in brief:
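Steps: seed RXR-alpha-UAS-bla HEK 293T cells in assay medium containing 2% charcoal-stripped FBS; incubate 5 hr; add compounds in DMSO; incubate 16 hr at 37 C; after the bla read, add CellTiter-Glo and read luminescence at 30 min.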

The nature of assay [2]: qHTS assay to identify small molecule antagonists of the retinoid acid receptor (RAR) signaling pathway - cell viability counter screen (AID 1159551). Note: nearly all actives have a fitted effect of over 35% in size. The method, boiled down: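 Cells (C3RL4) are plated, incubated overnight, dosed with compound in DMSO, then given retinol at 1 uM final. After 6 h at 37 C, CellTiter-Glo is added and luminescence read following 30 min at room temperature.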

A short description of assay [3]: qHTS assay to identify small molecule antagonists of the estrogen related receptor (ERR) signaling pathway from Tox21 library - cell viability counter screen (AID 1224834). Note: nearly all actives have a fitted effect of over 30% in size. The method in brief: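 ERR cells, 2,000/well; 6 h settle at 37 C/5% CO2; pin-tool compound transfer in DMSO; 17.5 h at 37 C; CellTiter-Fluor, 30 min; fluorescence intensity.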
Assay [4] has as its target Luciferin 4-monooxygenase (Photinus pyralis) (UniProt P08659). The assay is described as follows: qHTS assay to identify small molecule inhibitors of firefly luciferase (AID 1224835). Note: series mostly up to about 120 µM; nearly all actives have a fitted effect of over 25% in size. The method, boiled down: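 Biochemical qHTS: compounds run as interplate titrations against purified firefly enzyme, with D-luciferin and ATP each at its KM concentration. Light output recorded by CCD imaging.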

Assay [5] can be described thus: qHTS assay to identify small molecule agonists of the constitutive androstane receptor (CAR) signaling pathway - cell viability counter screen (AID 1224836). Note: series mostly up to about 92 µM; nearly all actives have a fitted effect of over 45% in size. The method in brief:
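Cells were seeded and incubated 4 hrs. Compounds were added across 15 concentrations together with PK11195 at 0.75 uM final. Plates were incubated 23 hrs at 37 C. CellTiter-Fluor was added and fluorescence measured.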

A short description of assay [6]: qHTS assay to identify small molecule antagonists of the constitutive androstane receptor (CAR) signaling pathway - cell viability counter screen (AID 1224837). Note: series mostly up to about 92 µM; nearly all actives have a fitted effect of over 45% in size. The method, boiled down:
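Viability was measured with CellTiter-Fluor in a HepG2 line carrying stably transfected hCAR and a CYP2B6-2.2kb construct. Cells were exposed for 23 hr at 37 C to 15 compound concentrations with 50 nM CITCO as agonist.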

The target in assay [7] is Nuclear receptor subfamily 1 group I member 3 (Homo sapiens) (UniProt Q14994). Kind of assay: qHTS assay to identify small molecule antagonists of the constitutive androstane receptor (CAR) signaling pathway (AID 1224838).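 Note: HepG2 cells stably expressing hCAR with CYP2B6 luciferase reporter stimulated by CITCO; nearly all actives have a fitted effect of over 40% in size.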 Note: potency is the fitted concentration of half-maximal effect. The method in brief: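 Antagonist mode used CITCO at a final 50 nM to activate CAR in human hepatoma HepG2 cells carrying stable hCAR and a 2.2 kb CYP2B6 promoter-luciferase construct. Compounds were tested at 15 concentrations over 24 h, with luminescence as the end point.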
Nuclear receptor subfamily 1 group I member 3 (Homo sapiens), sequence (Q14994 whole entry, looked up): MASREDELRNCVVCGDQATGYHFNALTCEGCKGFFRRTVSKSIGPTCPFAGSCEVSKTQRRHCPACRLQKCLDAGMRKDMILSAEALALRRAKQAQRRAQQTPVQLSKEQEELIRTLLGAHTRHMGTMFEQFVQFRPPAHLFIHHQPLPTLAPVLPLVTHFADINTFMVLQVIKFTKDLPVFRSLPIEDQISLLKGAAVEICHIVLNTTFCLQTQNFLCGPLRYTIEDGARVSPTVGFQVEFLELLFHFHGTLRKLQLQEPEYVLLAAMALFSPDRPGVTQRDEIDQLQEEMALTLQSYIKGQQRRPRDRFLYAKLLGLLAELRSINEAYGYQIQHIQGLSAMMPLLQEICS

Assay [8] has the same target. The assay is described as follows: qHTS assay to identify small molecule agonists of the constitutive androstane receptor (CAR) signaling pathway (AID 1224839). Note: nearly all actives have a fitted effect of over 15% in size. Note: potency is the fitted concentration of half-maximal effect. The method in brief:
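Cells were plated and incubated 4 hrs, then dosed with compounds at 15 concentrations. PK11195 was added to 0.75 uM final. After 24 hrs at 37 C, luciferase luminescence was measured.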

The nature of assay [9]: qHTS assay to identify small molecule antagonists of the estrogen related receptor signaling pathway with the pleiotropic PPARgamma coactivator (PGC) from Tox21 10K library - cell viability counter screen (AID 1224840; active = well fitted cell-killing curve with a large enough effect in the repeat runs, not every such curve was filed as active; note: nearly all actives have a fitted effect of over 40% in size). The method in brief:
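Multiplexed viability counter screen in the PGC/ERR cell line: cells treated with DMSO-dissolved compounds for 17.5 hours at 37 C, then viability measured as CellTiter-Fluor fluorescence.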

Assay [10] deals with Thyrotropin receptor (Homo sapiens) (UniProt P16473). Kind of assay: qHTS assay to identify small molecule agonists of the thyroid stimulating hormone receptor (TSHR) signaling pathway (AID 1224843; calls by dose curve; note: nearly all actives have a fitted effect of over 45% in size). The method in brief: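 Agonist-mode screen: TSHR HEK293 cells received test chemicals for half an hour at room temperature, then HTRF cAMP detection reagents for one hour prior to fluorescence measurement. Each chemical ran as a 15-concentration series, triplicated.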
Thyrotropin receptor (Homo sapiens), sequence (P16473 whole entry, looked up): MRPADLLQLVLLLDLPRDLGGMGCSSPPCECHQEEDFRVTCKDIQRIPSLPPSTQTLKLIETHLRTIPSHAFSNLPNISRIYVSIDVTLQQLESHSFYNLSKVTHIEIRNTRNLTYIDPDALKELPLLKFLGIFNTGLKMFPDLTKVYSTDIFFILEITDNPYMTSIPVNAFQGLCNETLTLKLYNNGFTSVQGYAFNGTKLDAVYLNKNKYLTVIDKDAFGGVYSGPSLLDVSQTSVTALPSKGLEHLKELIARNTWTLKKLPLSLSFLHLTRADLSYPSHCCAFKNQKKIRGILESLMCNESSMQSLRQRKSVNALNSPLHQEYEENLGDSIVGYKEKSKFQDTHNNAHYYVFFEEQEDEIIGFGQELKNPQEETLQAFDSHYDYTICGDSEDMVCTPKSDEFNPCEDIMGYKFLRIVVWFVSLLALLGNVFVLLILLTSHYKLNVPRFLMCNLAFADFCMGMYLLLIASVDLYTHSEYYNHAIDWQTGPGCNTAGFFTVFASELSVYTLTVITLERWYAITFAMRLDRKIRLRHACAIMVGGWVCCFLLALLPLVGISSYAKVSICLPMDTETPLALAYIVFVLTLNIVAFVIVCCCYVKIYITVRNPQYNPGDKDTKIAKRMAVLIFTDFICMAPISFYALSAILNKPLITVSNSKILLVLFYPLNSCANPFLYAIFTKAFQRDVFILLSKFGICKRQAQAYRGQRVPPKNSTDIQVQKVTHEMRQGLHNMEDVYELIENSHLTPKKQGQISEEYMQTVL

The nature of assay [11]: qHTS assay to identify small molecule antagonists of the estrogen related receptor signaling pathway with the pleiotropic PPARgamma coactivator (PGC) from Tox21 10K library (AID 1224841; call rule not given here; note: actives are mostly falling curves and most rising ones were filed inactive; nearly all actives have a fitted effect of over 50% in size; note: potency is the fitted concentration of half-maximal effect). The method in brief: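 Steps: plate 2,000 PGC/ERR cells per well; incubate 6 h at 37 C with 5% CO2; transfer compounds from DMSO stocks by pin tool; incubate 18 h at 37 C; add One-Glo; measure luminescence 30 min later.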

A short description of assay [12]: qHTS assay to identify small molecule agonists of the estrogen related receptor signaling pathway with the pleiotropic PPARgamma coactivator (PGC) from Tox21 10K library (AID 1224842). Note: nearly all actives have a fitted effect of over 15% in size. The method in brief: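 PGC/ERR reporter cell line, 2,000 cells per well, incubated 6 h at 37 C before 23 nL compound in DMSO was added. After 18 h at 37 C, One-Glo luminescence read following 30 min at room temperature.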

Assay [13] is described as follows: qHTS assay to identify small molecule antagonists of the retinoic acid receptor (RAR) signaling pathway (AID 1159552; note: nearly all actives have a fitted effect of over 50% in size). The method in brief: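 Retinol at 1 uM final stimulated RARE-luciferase expression in C3RL4 cells exposed to test compounds for 6 hr at 37 C. Reduced luminescence, read 30 min after detection reagent, indicated pathway antagonism.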
Assay [14] in a line: qHTS assay to identify small molecule agonists of the retinoic acid receptor (RAR) signaling pathway (AID 1159553). The method, boiled down: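 Seed C3RL4 reporter cells at 1,000 per well and incubate overnight at 37 C. Add compounds in DMSO, incubate 6 hr. Add luciferase reagent, wait 30 min at room temperature, read luminescence.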
A short description of assay [15]: qHTS assay to identify small molecule antagonists of the estrogen related receptor (ERR) signaling pathway - cell viability counter screen (AID 1224818). Note: series mostly up to about 46 µM. The method, boiled down:
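ERR cells, 2,000/well; 6 h settle at 37 C/5% CO2; compound pin transfer (DMSO); 17.5 h at 37 C; CellTiter-Fluor, 30 min, fluorescence read.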

Assay [16] in a line: qHTS assay to identify small molecule antagonists of the estrogen related receptor signaling pathway with the pleiotropic PPARgamma coactivator (PGC) cell viability counter screen (AID 1224822;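 note: series mostly up to about 46 µM; viability read after 17.5 h compound exposure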). The method, boiled down: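 Multiplexed viability counter screen run in PGC/ERR cells treated with compounds for 17.5 h at 37 C; live-cell protease signal measured by CellTiter-Fluor fluorescence.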

Several values for one entry are separate records, joined by “and”; a condition that tells them apart may be missing. Equal values may be shown once. Results filed as inconclusive are left out. Where a structure was tested more than once in an assay, its records may differ in their call. Activity calls are given as the source filed them. Unless noted, calls come from the whole dose curve; as a rule, active = well fitted curve in the direction sought with a large enough effect in the repeat runs; inconclusive = weak or mixed curves; inactive = no such curve, though single readings can be large; an effect the other way counts as inactive or inconclusive.

Luciferin 4-monooxygenase (Photinus pyralis), sequence (P08659 whole entry, looked up): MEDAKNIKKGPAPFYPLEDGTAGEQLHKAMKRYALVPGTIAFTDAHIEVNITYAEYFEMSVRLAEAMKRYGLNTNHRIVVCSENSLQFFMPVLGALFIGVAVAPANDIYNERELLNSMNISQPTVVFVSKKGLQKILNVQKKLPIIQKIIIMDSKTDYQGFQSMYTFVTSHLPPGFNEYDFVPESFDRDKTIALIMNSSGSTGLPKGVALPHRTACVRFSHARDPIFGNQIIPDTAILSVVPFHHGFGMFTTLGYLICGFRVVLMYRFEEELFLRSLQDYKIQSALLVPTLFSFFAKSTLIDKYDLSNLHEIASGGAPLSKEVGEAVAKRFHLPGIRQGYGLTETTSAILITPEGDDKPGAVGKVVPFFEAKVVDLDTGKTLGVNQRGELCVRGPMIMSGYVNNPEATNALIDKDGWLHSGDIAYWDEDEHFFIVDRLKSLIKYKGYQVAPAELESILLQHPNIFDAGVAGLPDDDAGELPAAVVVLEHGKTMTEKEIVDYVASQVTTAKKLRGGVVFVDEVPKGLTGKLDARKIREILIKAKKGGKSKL

Take `Cc1cc(=O)[nH]c(=S)[nH]1`: the Potency entry in [1], in assay [3], in assay [4], in [5], in assay [6] and in [7] was “inactive” each time. Moreover, the Potency entry in assay [8] and in assay [9] was “inactive” each time. Besides, the call in assay [2] and in [10] was inactive.

As to `NNC(=O)c1ccncc1`, the Potency entry in [1], in assay [3], in assay [4], in assay [5], in assay [6] and in [7] was “inactive” throughout. Further, the Potency entry in assay [8], in assay [9], in assay [11] and in assay [12] was “inactive” each time. Further, the result in assay [2] and in [10] was inactive.

Take `Cn1cc[nH]c1=S`: the Potency entry in assay [1], in assay [13], in assay [3], in assay [5], in assay [6] and in assay [8] was “inactive” in each case. In assay [9], the Potency result is “inactive”. Also, the result in assay [2], in assay [14] and in assay [10] was inactive.

In the case of `CCCCOC(=O)CC(CC(=O)OCCCC)(OC(C)=O)C(=O)OCCCC`, the Potency result in assay [1], in assay [3], in assay [5], in assay [6], in assay [7] and in assay [9] was “inactive” throughout. Further, the Potency entry in assay [12] was “inactive”. In addition, in assay [2], the compound was called inactive. Also, the Potency in [8] is 17.4 µM (active) and 27.3 µM (active); in [11], “inactive and 24.6 µM (active)”.

For `NC(N)=NC(=O)c1nc(Cl)c(N)nc1N`, the Potency entry in [1], in assay [3], in assay [4], in assay [5], in assay [6] and in [8] was “inactive” throughout. For the same compound, the Potency result in [9] is “inactive”. For the same compound, the compound was called inactive in [2], in assay [15], in assay [16] and in [10]. The Potency in assay [7] is 61.5 µM (active) and 50.4 µM (active) and inactive.

As for `N=C(N)c1ccc(OCCCCCOc2ccc(C(=N)N)cc2)cc1`, the Potency entry in [1], in [13], in assay [3], in [5] and in assay [9] was “inactive” each time. For the same compound, the result in assay [2], in assay [14] and in assay [10] was inactive.

Take `CC(=O)OCC(COC(C)=O)OC(C)=O`: the Potency entry in assay [1], in [3], in assay [4], in assay [5], in assay [6] and in assay [9] was “inactive” throughout. Also, the Potency entry in assay [11] and in assay [12] was “inactive” in each case. Moreover, the outcome in assay [2] and in [10] was inactive.

In the case of `O=C(O)/C=C\C(=O)O`, the Potency entry in assay [1], in assay [4], in assay [5], in assay [6] and in [7] was “inactive” each time. Also, the compound was classed as inactive in [2] and in assay [10].

For `OC(Cn1cncn1)(Cn1cncn1)c1ccc(F)cc1F`, the Potency entry in assay [1], in [3], in [5], in [6], in [9] and in assay [11] was “inactive” each time. In addition, the compound was classed as inactive in [2] and in assay [10].

As for `Cn1c(=O)c2[nH]cnc2n(C)c1=O`, the Potency entry in assay [1], in assay [3], in assay [5], in assay [6] and in [9] was “inactive” throughout. In addition, the compound was classed as inactive in [2], in [15], in assay [16] and in assay [10].
